The campaign covered roughly 330,000 compounds. About 4,100 (1.2%) were called active. Not shown: some 2% with an inconclusive outcome. Only a selection was taken, and actives are over-represented in it overall. Unmarked numbers belong to inactive results. Rule for the calls: active = max response of -50% or lower; inconclusive = between -30% and -50%; inactive = -30% or higher.
Each compound was assayed against Phosphatidylinositol 5-phosphate 4-kinase type-2 alpha (Homo sapiens) (UniProt P48426) (assay: qHTS for Inhibitors of phosphatidylinositol 5-phosphate 4-kinase (PI5P4K)). Details: PI5P4Kalpha enzyme, ADP-Glo luminescence, 60 min; active compounds read low.
Outline: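 ADP-Glo luminescence end-point after a 60 min room-temperature kinase reaction. PI5P4Kalpha and substrate in HEPES pH 7.4 buffer with EGTA, 0.1% CHAPS and 5% DMSO; ATP at 5 microM final.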
% is set by controls: 0 for no effect and ±100 for the full control effect.
Note: value at the top dose of about 77 µM.

Chain of Phosphatidylinositol 5-phosphate 4-kinase type-2 alpha (Homo sapiens) (P48426 whole entry, looked up): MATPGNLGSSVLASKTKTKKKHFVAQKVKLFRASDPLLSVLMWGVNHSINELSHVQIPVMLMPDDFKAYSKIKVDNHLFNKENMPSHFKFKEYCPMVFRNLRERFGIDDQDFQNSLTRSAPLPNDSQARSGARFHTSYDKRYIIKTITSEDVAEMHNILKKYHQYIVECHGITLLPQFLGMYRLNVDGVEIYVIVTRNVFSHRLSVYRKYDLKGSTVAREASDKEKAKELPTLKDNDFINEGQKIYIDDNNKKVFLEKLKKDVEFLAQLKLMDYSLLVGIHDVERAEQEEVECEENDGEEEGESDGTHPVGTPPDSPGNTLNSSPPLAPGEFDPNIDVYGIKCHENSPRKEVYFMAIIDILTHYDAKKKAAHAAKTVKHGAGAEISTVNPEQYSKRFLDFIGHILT

Row | SMILES | max response
1 | NC(Cc1ccccc1)c1csc(Nc2cc(Oc3ccccc3)ncn2)n1 (centres undefined) | 1.15%
2 | OC(c1ccc(Cl)c(F)c1)c1ncc(-c2ccccc2Cl)[nH]1 (centres undefined) | 10.9%
3 | O=C(NC(c1ccc(-c2ccccc2)cc1)c1cnccn1)C1CCN(CCOc2ccc(Cl)cc2Cl)CC1 (centres undefined) | 31%
4 | N#C/C(=C(/O)COc1cccc2ccccc12)c1nc2ccccc2[nH]1 | -15.3%
5 | Cc1ccc(/C=N/NC(=O)c2cc3ccccc3cc2O)o1 | -60.2% (active)
6 | CC(C)c1cccc(-c2csc(C(O)c3ccccc3)n2)c1 (centres undefined) | 28.3%
7 | COc1ccc(-c2coc3c(C(=O)NC(C)C)cccc23)c(C)c1 | -1.18%
8 | Cc1cccc(C)c1Cn1c(C)c(C(=O)NCc2cccc(Cl)c2)sc1=O | 9.15%
9 | Cc1cc2nc(-c3ccc(Cl)cc3)c(Cc3cccc(F)c3)n2c(C)c1Br | -6.22%
10 | O=c1[nH]c(=O)n(Cc2ccco2)c2c1C(C(F)(F)F)(C(F)(F)F)N=C(c1ccco1)N2 | -76.9% (active)
11 | O=C(Nc1ccc(S(=O)(=O)Nc2nccs2)cc1)c1cc(=O)[nH]c2ccccc12 | -12.6%
12 | O=C(NCc1ccccc1)C1c2ccccc2OCC(=O)N1CCCN1CCOCC1 (centres undefined) | 0.215%
13 | Cc1cccc(CNC(=O)c2sc(=O)n(Cc3ccccc3C)c2C)c1 | 0.532%
14 | CC(C)CN1C(=O)CN(S(C)(=O)=O)CC1(C)C(=O)NCc1ccccc1 (centres undefined) | -3.28%
15 | O=[N+]([O-])c1cc(S(=O)(=O)Nc2cccc(Cl)c2)ccc1N=Nc1c(O)[nH]c2ccccc12 | -75.5% (active)
16 | Nc1nnc(SCC(=O)Nc2ccc3nc(SCC(=O)Nc4ccccc4)sc3c2)s1 | -22.9%
17 | CCOC(=O)[C@H]1Nc2ccc(Cl)cc2[C@@H]2[C@H]1C1CC(c3ccccc31)N2C(=O)OCc1ccccc1 (some centres undefined) | 19.9%
18 | CCOc1cc(/C=N/NC(=O)c2cc(-c3ccccc3)nc3ccccc23)ccc1O | 1.21%
19 | CC(=O)Nc1cccc(Nc2ccc(C#N)cc2)c1 | 1.81%
20 | COC(=O)C[C@H]1C=C[C@@H](NS(=O)(=O)c2ccc(C)cc2)[C@@H](CO)O1 | 0.772%
21 | CC1(C(=O)Nc2cccc(Oc3ccccc3)c2)CCN1Cc1ccccc1Cl (centres undefined) | 19%
22 | Cc1ccc2[nH]cc(CCCN3C(=O)c4ccccc4C3=O)c2c1 | -7.36%
23 | CC(=O)NCC(=O)N(Cc1ccco1)C1(C(=O)NC2CCCC2)CCCCC1 | 1.69%
24 | CCCCCCCCN1C(=O)[C@H](CC(=O)NCC23CC4CC(CC(C4)C2)C3)C[C@@]2(C(=O)OC)CCCCC=C12 | 8.08%
25 | Nc1ccc2[nH]c(=S)sc2c1 | -73.9% (active)
26 | O=C(COC(=O)CCC(=O)c1cccs1)NCc1ccco1 | -63% (active)
27 | COc1ccc(OC)c(CN2C(=O)CCC2(C)c2nnnn2Cc2ccccc2)c1 (centres undefined) | 2.57%

Row | SMILES | max response
28 | N#Cc1c(-c2ccc(Cl)cc2)c2c([nH]c1=S)CCCC2 | -61.4% (active)
29 | Cc1nc(Cl)c(C#N)c2c1CCCC2 | -4.68%
30 | COC(=O)[C@@]12C[C@@H](CC(=O)NCc3cccc(C(F)(F)F)c3)C(=O)N(Cc3ccco3)C1=CCC(C)(C)C2 | -1.12%
31 | Cc1ccsc1C(=O)N/N=C/c1ccc([N+](=O)[O-])cc1 | -10.5%
32 | O=C1/C(=C/c2ccc(F)cc2)SC(=S)N1CCCC(=O)N1CCCCC1CCO (centres undefined) | 0.801%
33 | COc1ccc(Cc2nnc(NS(=O)(=O)Cc3ccccc3)s2)cc1 | -3.92%
34 | O=C(Nc1ccccc1)C1CCN(C(=O)c2ccc(Br)cc2)CC1 | -5.42%
35 | CC(C)(C)CC(=O)Nc1nc(C(N)Cc2ccc(C(F)(F)F)cc2)cs1 (centres undefined) | 0.168%
36 | CC(CNC(=O)Cn1cnc2c(OCc3ccccc3)ncnc21)c1ccccc1 (centres undefined) | 2.34%
37 | COC(=O)C1=C(C)N(C)C(=O)NC1c1ccc([N+](=O)[O-])o1 (centres undefined) | -6.27%
38 | COc1cc2cc(C(=O)N/N=C/c3cccc(OC)c3OC)[nH]c2cc1OC | 0.853%
39 | O=C(Cc1cccs1)Nc1nnc(SCc2ccc(F)cc2)s1 | 6.84%
40 | CN1OC[C@@H]2CN(S(=O)(=O)c3cccc(C(F)(F)F)c3)[C@H](c3ccc(-c4cc5ccccc5o4)cc3)C[C@@H]21 | 4.81%
41 | CCCCn1nnnc1C(c1ccccc1)N1CCN(c2ccccc2OC)CC1 (centres undefined) | 1.03%
42 | O=C1NC(O)CCN1C1CC(O)C(CO)O1 (centres undefined) | -0.0784%
43 | COc1ccc(Cc2nnc(NC(=O)Cc3cccs3)s2)cc1 | -87.6% (active)
44 | CCOC(=O)[C@]12CCCC=C1N(CCC1=CCCCC1)C(=O)[C@H](CC(=O)N1CCCCC1)C2 | -3.48%
45 | COc1ccc(C(C#N)=C2C=CC(=NO)c3ccccc32)cc1 | -8.83%
46 | O=C(c1cc(-c2ccco2)nc2ccccc12)N(Cc1nnc(-c2ccc(Cl)cc2)o1)C1CC1 | -72.6% (active)
47 | O=C(NCc1ccc(F)cc1)c1cc(C2CCCCN2C(=O)c2ccccn2)on1 (centres undefined) | -11.1%
48 | Cn1c(=O)[nH]c(=O)c2c1[nH]c(=S)n2Cc1ccccc1 | -85.5% (active)
49 | COC(=O)c1ccc2nc(-c3ccc(OC)c(OC)c3)c(Cc3ccccc3)n2c1 | -1.07%
50 | COc1ccc(C2=NN(C(C)=O)C(c3ccccc3)C2)cc1 (centres undefined) | -5.07%
51 | CC(=O)c1c(C)[nH]c(=S)c(C#N)c1-c1ccc(F)cc1 | -20.4%
52 | CC1(C)OC(=O)C2=C(C[C@@H](C3CCCCC3)O[C@@H]2c2ccc(Cl)cc2)O1 | 10.9%
53 | CN1CCN(/N=C/c2ccc(-c3ccc([N+](=O)[O-])cc3)o2)CC1 | -0.908%
54 | CC(=O)Nc1cc(-c2ccc(N3CCN(C)CC3)cc2)cn2c(-c3ccc(F)cc3)cnc12 | -9.82%

— PubChem BioAssay AID652105 (National Center for Advancing Translational Sciences (NCATS), 2013)
